From PubChem BioAssay AID1159580 (chemical genetic matrix, 2015)
Hit rate of the full screen: of about 5,500 compounds, about 2,000 (36%) were called active. Inconclusive results (about 18%) are left out. Cut-off read from the data, not from the text of the source: active = normalized growth mostly below about 0.91 (no sharp cut-off); inconclusive = no clear call, values can overlap the other calls; inactive = mostly above about 0.92. Some of the results follow.

Experiment: chemical genetic growth profiling, strain panel (AID 1159580);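 note: tested at 20 µM; growth read once vehicle control cultures reached saturation at 30 °C; 1 = growth at the plate median or of vehicle wells; lower values mean less growth of the strain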
Conditions: growth OD

Measured: normalized growth

COP(=O)(OC)OC=C(Cl)Cl
inactive: S. cerevisiae deletion strains, locus YJR075W, strain HOC1, hits give low values 0.962 | S. cerevisiae deletion strains, locus YKL009W, strain mrt4, hits give low values 0.951 | S. cerevisiae deletion strains, locus YKL068W, hits give low values 0.986 | S. cerevisiae deletion strains, locus YKL085W, strain MDH1 (second series), hits give low values 0.981 | S. cerevisiae deletion strains, locus YKL085W, strain MDH1, hits give low values 0.981 | S. cerevisiae deletion strains, locus YKL160W, strain elf1, hits give low values 0.999 | S. cerevisiae deletion strains, locus YKL190W, strain CNB1, hits give low values 0.994 | S. cerevisiae deletion strains, locus YKR001C, strain vps1, hits give low values 0.992 | S. cerevisiae deletion strains, locus YKR026C, strain gcn3, hits give low values 1.01 | S. cerevisiae deletion strains, locus YKR091W, strain srl3, hits give low values 0.997 | S. cerevisiae deletion strains, locus YLL001W, strain dnm1, hits give low values 1.01 | S. cerevisiae deletion strains, locus YLL026W, hits give low values 0.997 | S. cerevisiae deletion strains, locus YLL041C, strain sdh2, hits give low values 1 | S. cerevisiae deletion strains, locus YLR027C, strain aat2, hits give low values 1 | S. cerevisiae deletion strains, locus YLR039C, strain RIC1, hits give low values 0.979 | S. cerevisiae deletion strains, locus YLR058C, strain SHM2, hits give low values 0.983 | S. cerevisiae deletion strains, locus YLR102C, strain apc9, hits give low values 0.977 | S. cerevisiae deletion strains, locus YLR113W, strain HOG1, hits give low values 1.02 | S. cerevisiae deletion strains, locus YLR221C, strain rsa3, hits give low values 0.999 | S. cerevisiae deletion strains, locus YLR258W, strain gsy2, hits give low values 0.999 | S. cerevisiae deletion strains, locus YLR262C, strain YPT6 (second series), hits give low values 1.01 | S. cerevisiae deletion strains, locus YLR262C, strain YPT6, hits give low values 0.97 | S. cerevisiae deletion strains, locus YLR268W, strain sec22, hits give low values 0.996 | S. cerevisiae deletion strains, locus YLR320W, strain mms22, hits give low values 1.01 | S. cerevisiae deletion strains, locus YLR330W, strain CHS5, hits give low values 0.996 | S. cerevisiae deletion strains, locus YLR342W, strain FKS1 (second series), hits give low values 0.971 | S. cerevisiae deletion strains, locus YLR342W, strain FKS1, hits give low values 0.983 | S. cerevisiae deletion strains, locus YLR357W, strain rsc2, hits give low values 1.07 | S. cerevisiae deletion strains, locus YLR370C, strain arc18, hits give low values 0.999 | S. cerevisiae deletion strains, locus YLR371W, strain rom2, hits give low values 0.989 | S. cerevisiae deletion strains, locus YLR384C, strain iki3, hits give low values 0.998 | S. cerevisiae deletion strains, locus YLR418C, strain cdc73, hits give low values 1.01 | S. cerevisiae deletion strains, locus YML016C, strain PPZ1, hits give low values 0.986 | S. cerevisiae deletion strains, locus YML032C, strain rad52, hits give low values 0.978 | S. cerevisiae deletion strains, locus YML120C, strain ndi1, hits give low values 0.981 | S. cerevisiae deletion strains, locus YML124C, strain tub3, hits give low values 0.992 | S. cerevisiae deletion strains, locus YMR058W, strain fet3, hits give low values 0.994 | S. cerevisiae deletion strains, locus YMR078C, strain ctf18, hits give low values 0.992 | S. cerevisiae deletion strains, locus YMR125W, strain sto1, hits give low values 0.982 | S. cerevisiae deletion strains, locus YMR129W, hits give low values 0.992 | S. cerevisiae deletion strains, locus YMR205C, strain PFK2, hits give low values 0.991 | S. cerevisiae deletion strains, locus YMR223W, strain ubp8, hits give low values 0.985 | S. cerevisiae deletion strains, locus YMR231W, strain pep5, hits give low values 1.01 | S. cerevisiae deletion strains, locus YMR263W, strain SAP30, hits give low values 0.976 | S. cerevisiae deletion strains, locus YMR307W, strain GAS1, hits give low values 1.1 | S. cerevisiae deletion strains, locus YNL067W, strain RPL9B, hits give low values 0.963 | S. cerevisiae deletion strains, locus YNL071W, strain lat1, hits give low values 1.01 | S. cerevisiae deletion strains, locus YNL128W, strain TEP1, hits give low values 0.956 | S. cerevisiae deletion strains, locus YNL153C, strain GIM3, hits give low values 0.986 | S. cerevisiae deletion strains, locus YNL183C, strain NPR1, hits give low values 0.998 | S. cerevisiae deletion strains, locus YNL209W, strain ssb2, hits give low values 0.998 | S. cerevisiae deletion strains, locus YNL233W, strain BNI4, hits give low values 0.977 | S. cerevisiae deletion strains, locus YNL248C, strain rpa49, hits give low values 0.994 | S. cerevisiae deletion strains, locus YNL250W, strain rad50, hits give low values 0.988 | S. cerevisiae deletion strains, locus YNL271C, strain bni1, hits give low values 0.98 | S. cerevisiae deletion strains, locus YNL298W, strain CLA4, hits give low values 1 | S. cerevisiae deletion strains, locus YNL307C, strain MCK1, hits give low values 1 | S. cerevisiae deletion strains, locus YNL322C, strain KRE1 (second series), hits give low values 1.02 | S. cerevisiae deletion strains, locus YNL322C, strain KRE1, hits give low values 0.985 | S. cerevisiae deletion strains, locus YNR049C, strain mso1, hits give low values 0.982 | S. cerevisiae deletion strains, locus YNR052C, strain pop2, hits give low values 0.991 | S. cerevisiae deletion strains, locus YOL006C, strain TOP1, hits give low values 1.01 | S. cerevisiae deletion strains, locus YOL012C, strain htz1 1.06 | S. cerevisiae deletion strains, locus YOL147C, strain pex11, hits give low values 1 | S. cerevisiae deletion strains, locus YOR001W, strain rrp6, hits give low values 0.996 | S. cerevisiae deletion strains, locus YOR061W, strain CKA2, hits give low values 0.96 | S. cerevisiae deletion strains, locus YOR069W, strain VPS5, hits give low values 0.98 | S. cerevisiae deletion strains, locus YOR070C, strain gyp1, hits give low values 0.99 | S. cerevisiae deletion strains, locus YOR080W, strain dia2, hits give low values 0.987 | S. cerevisiae deletion strains, locus YOR083W, strain WHI5, hits give low values 0.987 | S. cerevisiae deletion strains, locus YOR106W, strain vam3, hits give low values 0.983 | S. cerevisiae deletion strains, locus YOR136W, strain idh2, hits give low values 0.986 | S. cerevisiae deletion strains, locus YOR144C, strain elg1, hits give low values 0.984 | S. cerevisiae deletion strains, locus YOR184W, strain ser1, hits give low values 0.998 | S. cerevisiae deletion strains, locus YOR231W, strain MKK1, hits give low values 1.05 | S. cerevisiae deletion strains, locus YOR265W, strain rbl2, hits give low values 0.988 | S. cerevisiae deletion strains, locus YOR270C, strain vph1, hits give low values 0.976 | S. cerevisiae deletion strains, locus YOR290C, strain snf2, hits give low values 0.997 | S. cerevisiae deletion strains, locus YOR316C, strain cot1, hits give low values 0.971 | S. cerevisiae deletion strains, locus YPL051W, strain arl3, hits give low values 0.998 | S. cerevisiae deletion strains, locus YPL055C, strain LGE1, hits give low values 0.998 | S. cerevisiae deletion strains, locus YPL078C, strain atp4, hits give low values 0.99 | S. cerevisiae deletion strains, locus YPL106C, strain sse1, hits give low values 0.992 | S. cerevisiae deletion strains, locus YPL240C, strain hsp82, hits give low values 1 | S. cerevisiae deletion strains, locus YPL241C, strain CIN2, hits give low values 0.98 | S. cerevisiae deletion strains, locus YPL256C, strain CLN2, hits give low values 1.05 | S. cerevisiae deletion strains, locus YPR119W, strain clb2, hits give low values 0.997 | S. cerevisiae deletion strains, locus YPR141C, strain kar3, hits give low values 0.972 | S. cerevisiae deletion strains, locus YPR163C, strain tif3, hits give low values 0.995 | S. cerevisiae deletion strains, locus YPR167C, strain met16, hits give low values 0.976 | S. cerevisiae deletion strains, strain wtn01, hits give low values 0.995 | S. cerevisiae strains, strain wild type, hits give low values 0.997
